Data on 40 molecules can be found in PubChem BioAssay AID1782 (National Center for Advancing Translational Sciences (NCATS), 2009).

Records with an inconclusive call do not appear. Unmarked numbers belong to inactive results. Active and inactive are the calls of the source. Calls follow the shape of the dose curve; as a rule, active = well fitted curve in the direction sought with a large enough effect; inconclusive = small, poorly fitted or top-dose-only effect, or another doubt; inactive = no such curve, though single readings can be large or run the other way.

Chain of Pyruvate kinase PKLR (Homo sapiens) (P30613 whole entry, looked up): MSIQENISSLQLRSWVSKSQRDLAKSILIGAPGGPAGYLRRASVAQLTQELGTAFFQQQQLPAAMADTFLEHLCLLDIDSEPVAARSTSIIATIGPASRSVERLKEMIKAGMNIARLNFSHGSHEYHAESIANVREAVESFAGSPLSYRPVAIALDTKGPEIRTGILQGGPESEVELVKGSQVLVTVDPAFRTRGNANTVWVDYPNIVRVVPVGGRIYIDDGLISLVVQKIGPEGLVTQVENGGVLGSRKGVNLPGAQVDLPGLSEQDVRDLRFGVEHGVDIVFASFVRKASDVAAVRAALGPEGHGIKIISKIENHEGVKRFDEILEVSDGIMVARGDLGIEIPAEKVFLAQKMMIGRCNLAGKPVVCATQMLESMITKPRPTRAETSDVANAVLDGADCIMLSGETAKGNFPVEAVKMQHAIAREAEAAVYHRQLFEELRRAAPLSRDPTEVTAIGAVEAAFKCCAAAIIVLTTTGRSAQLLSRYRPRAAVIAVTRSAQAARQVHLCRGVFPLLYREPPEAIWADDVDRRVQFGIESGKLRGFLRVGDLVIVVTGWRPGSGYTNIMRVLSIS

The test concerns the target Pyruvate kinase PKLR (Homo sapiens) (UniProt P30613). The test is described as follows: Confirmation Concentration-Response Assay for Activators of Human Reticulocyte Pyruvate Kinase. The conditions noted are these: purified hPK-R, Kinase-Glo ATP luminescence, 1 h; series mostly up to 57.5 µM; activity change, positive = activation: at the top concentration. The text has this:
Confirmatory assay NIH Chemical Genomics Center [NCGC] Wael M. Rabeh, Lyudmila Nedyalkova and Hee-Wan Park [Structural Genomics Consortium, 100 College St. Toronto, Ontario, Canada] NCGC Assay Overview: Human pyruvate kinase reticulocyte (hPK-R) enzyme was supplied as a highly purified (>95% pure) preparation from Structural Genomics Consortium in Toronto (Ontario, Canada) and assayed for its ability to generate ATP from ADP using phosphoenolpyruvate (PEP) as a substrate. ATP generation was detected in a coupled reaction by luciferase-mediated luminescence, an ATP-dependent process. Pyruvate kinase substrates, PEP and ADP, were present in the assay at Km and approximately 10-fold below Km respectively. The enzyme was assayed at an intermediate level of activity to screen for both inhibitors and activators.
NCGC Assay Protocol Summary for R-isoform Three uL of substrate mix (at r.t.) in assay buffer (50 mM Imidazole pH7.2, 50 mM KCl, 7 mM MgCl2, 0.01% Tween 20, 0.05% BSA) was dispensed into white solid bottom 1,536 well microtiter plates so that the final concentrations of substrates in the assay were 0.1 mM ADP and 0.5 mM PEP. 23 nL of compound were delivered by a pin tool and 1 uL of enzyme mix (final concentration of 0.1 nM) in assay buffer (4 degree Celsius) was added. Plates were incubated at room temperature for 1 hour. Two uL of detection mix (Kinase-Glo, Promega; at 4 degree Celsius protected from light) was added and luminescence read by a ViewLux (Perkin Elmer) at 1 second exposure/plate. Data were normalized to the uninhibited (row 31). Additionally, a no enzyme and 5-fold enzyme control was dispensed in row 32, split equally between the two conditions.
(In Kinase-Glo more light means more ATP remaining.)
With `Cc1cc2c(s1)c1cnn(Cc3c(F)cccc3F)c(=O)c1n2C`, the “activity change, positive = activation” value is -1.31%.
Turning to `Cc1cc2c(s1)c1cnn(Cc3ccc(Cl)cc3)c(=O)c1n2C`, the “activity change, positive = activation” value is 4.3%.
The same measure, in the same setting: the same measure for `O=C(CN1C(=O)N/C(=C\c2cccn2-c2cccc(C(=O)O)c2)C1=O)Nc1ccccc1F`: -17.4%; for `Cc1ccc(Cn2ncc3c4sc(C)cc4n(C)c3c2=O)c(C)c1`: -3.18%; for `Cc1cc2c(s1)c1cnn(Cc3ccc(-c4ccccc4)cc3)c(=O)c1n2C`: -5.57%.
The same measure, in the same setting: to `Cn1c2cc(C=O)sc2c2cnn(Cc3ccccc3F)c(=O)c21` belongs -8.47%.
The same measure, in the same setting: the same measure for `COc1cc2c(s1)c1cnn(Cc3ccccc3F)c(=O)c1n2C`: 1.99%; for `Cn1c2cc(CO)sc2c2cnn(Cc3ccccc3F)c(=O)c21`: 1.01%; for `O=S(=O)(c1ccc2c(c1)OCCO2)N1CCN(S(=O)(=O)c2cccc[n+]2[O-])CC1`: 2.18%.
On to `Cc1cc2c(s1)c1cnn(Cc3ccc(F)cc3F)c(=O)c1n2C`, for which the “activity change, positive = activation” value is -0.917%.
The same measure, in the same setting: to `Cc1cc2c(s1)c1cnn(Cc3ccccc3F)c(=O)c1n2C(C)C` belongs -3.41%.
Turning to `COC(=O)c1cc2c(s1)c1cnn(Cc3ccccc3F)c(=O)c1n2C`, the “activity change, positive = activation” value was -2.06% [at 28.7 µM].
Turning to `Cc1ccc(Cn2ncc3c4sc(C)cc4n(C)c3c2=O)cc1`, the “activity change, positive = activation” value is 0.115%.
For the molecule `Cc1cc2c(s1)c1cnn(Cc3ccc(C)c(F)c3F)c(=O)c1n2C`, the “activity change, positive = activation” value is 0.141%.
The same measure, in the same setting: to `O=C(c1c(F)cccc1F)N1CCN(S(=O)(=O)c2ccc3c(c2)OCCO3)CC1` belongs -15.6%.
Turning to `COc1ccc(S(=O)(=O)N2CCN(S(=O)(=O)c3c(F)cccc3F)CC2)cc1`, the Potency entry is “inactive”.
`Cc1cc2c(s1)c1cnn(-c3ccccc3)c(=O)c1n2C`: the “activity change, positive = activation” value is 2.99%.
The same measure, in the same setting: to `O=S(=O)(c1ccc2c(c1)OCO2)N1CCN(S(=O)(=O)c2c(F)cccc2F)CC1` belongs -5.58%.
On the same count and under the same terms, the same measure for `O=S(=O)(NCCNS(=O)(=O)c1c(F)cccc1F)c1ccc2c(c1)OCCO2`: 10.2%.
Same read-out and setting: to `O=S(=O)(c1ccc(F)cc1)N1CCN(S(=O)(=O)c2ccc3c(c2)OCCO3)CC1` belongs -5.67%.
Take `Cc1cc2[nH]c3c(=O)n(Cc4ccccc4F)ncc3c2s1`: the Potency result was “inactive”.
Regarding `Cc1cc2c(s1)c1cnn(Cc3ccc(C(C)C)cc3)c(=O)c1n2C`, the “activity change, positive = activation” value was 1.33%.
The same measure, in the same setting: to `CCCCCn1ncc2c3sc(C)cc3n(C)c2c1=O` belongs -3.84%; to `Cc1cc2c(s1)c1cnn(Cc3ccc(C(F)(F)F)cc3F)c(=O)c1n2C`, 0.632%; to `CCCc1cc(F)c(S(=O)(=O)N2CCN(S(=O)(=O)c3ccc4c(c3)OCCO4)CC2)cc1F`, -0.771%.
Regarding `O=S(=O)(NCCCCCNS(=O)(=O)c1c(F)cccc1F)c1ccc2c(c1)OCCO2`, the “activity change, positive = activation” value is 7.54%.
Still for that read-out and setting: the same measure for `COc1ccc(Cn2ncc3c4sc(C)cc4n(C)c3c2=O)cc1F`: -3.6%; for `CCc1cc2c(s1)c1cnn(Cc3ccccc3F)c(=O)c1n2C`: -7.08%.
On the same count and under the same terms, the same measure for `CC(=O)c1cc2c(s1)c1cnn(Cc3ccccc3F)c(=O)c1n2C`: 3.32%; for `O=S(=O)(c1ccc2c(c1)OCCCO2)N1CCN(S(=O)(=O)c2c(F)cccc2F)CC1`: 5.67%.
Consider `CC1(C)CCc2cc(S(=O)(=O)N3CCN(S(=O)(=O)c4c(F)cccc4F)CC3)ccc2O1`, for which the Potency entry is “inactive”.
Turning to `Cc1cc2c(s1)c1cnn(Cc3ccccc3Cl)c(=O)c1n2C`, the “activity change, positive = activation” value was -2.54%.
Take `COc1ccc(S(=O)(=O)N2CCN(S(=O)(=O)c3ccc4c(c3)OCCO4)CC2)cc1`: the Potency was 1410 nM (active).
In the case of `Cn1c2ccsc2c2cnn(Cc3ccccc3F)c(=O)c21`, the “activity change, positive = activation” value was -11%.
As to `Cn1c2cc(B(O)O)sc2c2cnn(Cc3ccccc3F)c(=O)c21`, the “activity change, positive = activation” value was 5.24%.
For the molecule `Cn1c2cc(S(C)=O)sc2c2cnn(Cc3ccccc3F)c(=O)c21` (stereo not given), the “activity change, positive = activation” value is -8.85%.
On to `Cc1cc2c(s1)c1cnn(Cc3ccc(F)cc3)c(=O)c1n2C`, for which the “activity change, positive = activation” value is -3%.
Still for that read-out and setting: to `O=S(=O)(c1ccc(Cl)cc1)N1CCN(S(=O)(=O)c2ccc3c(c2)OCCO3)CC1` belongs -2.24%.
On the same count and under the same terms, to `Cc1cc2c(s1)c1cnn(Cc3c(F)cccc3Cl)c(=O)c1n2C` belongs 1.3%; to `CSc1cc2c(s1)c1cnn(Cc3ccccc3F)c(=O)c1n2C`, -10.3%.
